aSyn 5UTR act: Activators via SNCA 5'UTR binding, MLPCN; AID 1814; alpha-synuclein 5'UTR reporter, activators screen; activity score, % (tested at 7.5 µM), hits read low; hit rate 7.1% among 300,000; in the data active means activity score below about -60%
Hits are given with their value; n = inactive. Not all results are given here.

SMILES | aSyn 5UTR act
CCOC(=O)NC(=O)CSc1nc(-c2ccc(C)c(C)c2)cn1-c1ccccc1 | -154
CCCN(CCC)c1ccc(/C=C/c2ccc3cc(OCC)ccc3n2)cc1 | -112.1
Cc1cccc(NC(=S)NNC(=O)c2csc(C)c2)c1 | -76.7
c1ccc(COc2ccc(OCCCN3CCCC3)cc2)cc1 | n
O=C(Cc1cccs1)N/N=C/C(Cl)=C/c1ccccc1 | -192
O=C(/C(=C/c1ccc(Cl)cc1)c1nc2ccccc2[nH]1)c1cccs1 | -177.7
Cc1cc(-c2ccccc2)nc(N/N=C/c2ccccc2F)n1 | -160
CCOC(=O)CN1C(=O)S/C(=C/C=C/c2ccc(N(C)C)cc2)C1=O | -165
O=C(N/N=C\c1cccc(Cl)c1)c1n[nH]c2c1CCCC2 | -152
COC(=O)c1ccccc1NC1=C/C(=N\S(=O)(=O)c2cccs2)c2ccccc2C1=O | -91
Cc1ccc(NC(=O)COc2ccccc2C=O)cc1Cl | -121
CCn1c2ccccc2c2cc(CNCc3ccc(OC)cc3OC)ccc21 | n
Nc1ccc2oc(-c3cccc4ccccc34)nc2c1 | n
Cc1c(Cl)cccc1N=Cc1ccc([N+](=O)[O-])s1 | -89
COc1ccc(-n2c(C)cc(/C=C3\C(=O)NN(c4ccccc4)C3=O)c2C)cc1 | -113
Cc1nc(-c2ccc3c(c2)OCCO3)cs1 | -122
CCCOc1ccccc1C1CC(=O)Nc2cc3c(cc21)OCCO3 (stereo not drawn) | n
O=C(Nc1ccc(Br)cc1)C1Cc2ccccc2O/C1=N\O (stereo not drawn) | -158
CCOC(=O)N1CCC(Nc2nc3ccccc3nc2NS(=O)(=O)c2ccc(Cl)cc2)CC1 | -88
CN(C)c1cccc(C(=O)Nc2ccc3nc4n(c(=O)c3c2)CCCCC4)c1 | -81
CN(c1cccc(NC(=O)COc2ccccc2)c1)S(C)(=O)=O | -113
Cc1nc(N)sc1N=Nc1ccc(Br)cc1 | -253.9
CCOc1cccc(C(=O)NC(=S)Nc2ccccc2)c1 | -184
O=C(NC(=S)NCC1CCCO1)c1ccc(Cl)cc1 (stereo not drawn) | -106
O=c1c2ccccc2nc(-c2ccccc2)n1Cc1ccccc1 | -93.0
SMILES | aSyn 5UTR act
Cc1nc2ccccn2c1C(=O)Nc1ccc(Cl)cc1 | -160
CCOC(=O)/C(C#N)=C/c1c[nH]c2ccccc12 | -66
Cc1ccc(NC(=O)CN2CCCCCC2)cc1[N+](=O)[O-] | -90
C=CCN=C(NC#N)SCC(=O)c1cccc(OC)c1 | -104
COc1ccc(-c2cc(C(F)(F)F)nc(S(C)(=O)=O)n2)cc1 | -103
CC(=O)N1CCN(c2ccc(Nc3ncnc4c3oc3ccccc34)cc2)CC1 | -81
CCOc1ccc(N(CC(=O)Nc2ccccc2C)S(=O)(=O)c2c(C)noc2C)cc1 | n
COc1cn(-c2ccccc2)nc1C(=O)Nc1ccccc1 | -66
COCCCNC(=S)Nc1ccc2c(c1)OCCO2 | -116
CCN1C(=O)/C(=C/C=C2/CCCN2C)OC1=S | -151.7
CCc1c(C(=O)NC2CCCc3ccccc32)[nH]c(C)c1C(C)=O (stereo not drawn) | n
CC(=O)Nc1ccc(S(=O)(=O)Nc2nc3ccccc3nc2Nc2ccc3ccccc3c2)cc1 | -133
CCOc1nc(C)ccc1-c1noc(-c2cccnc2)n1 | -85
c1ccc(CSc2nnc(-c3cccnc3)o2)cc1 | -123
CCCCC(=O)Nc1ccc(NC(=O)c2ccco2)cn1 | -75
Cn1nc(-c2ccccc2)nc1-c1ccccc1 | -65
Nc1ccc(-n2cnc3cc([N+](=O)[O-])ccc32)cc1 | -66
c1ccc(C2Nc3ccccc3-c3nc4ccccc4n32)nc1 (stereo not drawn) | -74
COc1ccc(N/N=C(/C)c2cnnc(-c3ccccc3)n2)cc1 | -70
NC(=O)C(C(=O)/C=C/c1ccc(Cl)cc1)=C1SCCS1 | -113.7
Cc1ccc2nc(-c3ccc(NC(=O)CN(c4ccccc4C)S(C)(=O)=O)cc3)sc2c1 | -164
Cc1cc(C(=O)COC(=O)c2ccc(Br)o2)c(C)n1C | -112
O=C(N/N=C/c1cn(Cc2ccccc2)c2ccccc12)c1cc(O)cc(O)c1 | n
O=C(Cc1ccccc1)Nc1ccc(N2CCCCC2)cc1 | -67
O=C(CSc1nncs1)Nc1ccc2c(c1)OCCO2 | -102.4
SMILES | aSyn 5UTR act
CC(C)COC(=O)Nc1nnc(Cc2ccccc2)s1 | -97
CC(C)(C)Cc1nnc(NC(=O)c2ccco2)s1 | -77
O=[N+]([O-])c1ccc(-c2ncc(-c3ccc(Br)cc3)o2)cc1 | -195
O=C(c1ccc(COc2ccc(Cl)cc2Cl)o1)N1CCCC1 | -63
OCCN(/C=N/c1nc(-c2ccc(Br)cc2)cs1)CCO | -93
COc1ccc(Nc2ccc([N+](=O)[O-])cn2)cc1 | -120
O=C(NC12CC3CC(CC(C3)C1)C2)c1ccc(-c2ccccc2Cl)o1 | -220
COc1cc(/C=C2/C(=N)N3C=CSC3=NC2=O)ccc1OCCCOc1ccccc1C | -117.9
O=C(O)c1cc(N/N=C/c2cccc3ccccc23)ccc1Cl | -131
O=C(NCCc1ccccc1)c1ccccc1NS(=O)(=O)N1CCCC1 | -88
O=[N+]([O-])c1ccc2nc(-c3ccc(Cl)cc3)n(OCc3ccccc3)c2c1 | -243
O=C(Nc1nnc(-c2ccccc2F)s1)C1CCCO1 (stereo not drawn) | -181
CC(Cc1ccccc1)C(=O)Nc1ccc(Br)cc1 (stereo not drawn) | -81
O=C(c1cc(Br)c(Br)s1)N1CCN(c2ccccn2)CC1 | -65
Cc1ccc(C(=O)Nc2cccc(-c3ccc(N4CCOCC4)nn3)c2)cc1C | -73
O=C(CC(Nc1ccccc1)C(=O)O)c1ccccc1 (stereo not drawn) | -124
CC(C)C(=O)Nc1ccc(NC(=O)c2ccco2)cn1 | -86
C=C[C@@]1(C)CC(=O)[C@]2(O)[C@@]3(C)[C@@H](O)CCC(C)(C)[C@@H]3[C@H](OC(C)=O)[C@H](O)[C@@]2(C)O1 | n
COc1ccc(C(=O)Nc2ccc3ccccc3n2)cc1OC | -139.3
N/C(=N\OC(=O)c1ccncc1)c1cccc([N+](=O)[O-])c1 | -70
S=C(Nc1ccc(Cl)c(Cl)c1)NC1CCCCC1 | -75
COc1ccccc1/C=N/NC(=Nc1ccc(C)cc1)c1nc2ccccc2s1 | -99.1
Cc1ccc(-c2cnn(-c3cccc(C(F)(F)F)c3)c2N)cc1 | -147
Cc1cccc(NC(=S)NNC(=O)c2csc3c2CCCC3)c1 | -125.3
Oc1ccc(Nc2nc(-c3ccc(O)cc3)cs2)cc1 | -218.9
SMILES | aSyn 5UTR act
CC1CC(=O)c2c(cc3c(-c4c(O)cc(O)c5c(O)c6c(cc45)OC(C)CC6=O)c(O)cc(O)c3c2O)O1 (stereo not drawn) | n
Nc1nonc1-n1nnc(C(=O)N/N=C/c2ccc(OCc3cccc(Cl)c3)cc2)c1CN1CCCCC1 | -136
Cc1c(C(=O)N2c3ccccc3CC2C)oc2ccccc12 (stereo not drawn) | -76.3
O=C(O)c1cc(N/N=C/c2c(O)ccc3ccccc23)ccc1Cl | -66
COc1ccc(Cn2c(SCC#N)nc3ccc(N4CCOCC4)cc3c2=O)cc1 | -88
CN(C)c1ccc(C2NC(=O)c3ccccc3N2)cc1 (stereo not drawn) | -131
Cc1ccnc(NC(=O)c2ccc(S(=O)(=O)N3CCCCCC3)cc2)c1 | -119
COc1ccc(C(=O)/C(=C/N(C)C)S(=O)(=O)c2ccccc2)cc1 | -160
